Screens deposited in PubChem BioAssay by National Center for Advancing Translational Sciences (NCATS).
A selection: hits, their analogues and other compounds. The true share with any hit is near 0.47%.
AID inh – inhibitors of human activation induced cytidine deaminase. Potency, µM (highest dose often 115 µM), actives largely listed as inhibitors. actives 0.32% (n = 91,000). AID deamination FRET fluorescence, UDG-coupled, 4 h. AID 1347428; note: nearly all actives have a fitted effect of over 25% in size
Target sequence (Q9GZX7 whole entry, looked up): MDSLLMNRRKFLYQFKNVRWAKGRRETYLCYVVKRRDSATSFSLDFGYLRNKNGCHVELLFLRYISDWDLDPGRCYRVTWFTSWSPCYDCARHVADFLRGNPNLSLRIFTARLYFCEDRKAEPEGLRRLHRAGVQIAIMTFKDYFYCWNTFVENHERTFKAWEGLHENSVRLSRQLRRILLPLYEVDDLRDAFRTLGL
UDG counter – counter-screen for AID inhibitors: uracil-DNA glycosylase inhibition; FRET deamination/UDG coupled assay, UDG read, 4 h; Potency, µM (titrated, usually from 115 µM), inactives show at the highest dose activity change, negative = inhibition, actives largely listed as inhibitors; actives 0.14% (n = 91,000); AID 1347430; note: nearly all actives have a fitted effect of over 65% in size
The depositor's hits bear a star; [ ] = remark or other dose. Calls come from the whole dose curve; as a rule, active = well fitted curve in the direction sought with a large enough effect; inconclusive = small, poorly fitted or top-dose-only effect, or another doubt; inactive = no such curve, though single readings can be large; an effect the other way counts as inactive or inconclusive. % is set by controls: 0 for no effect and ±100 for the full control effect; potency is the fitted concentration of half-maximal effect.

What do the screens show for `CCCNC(=O)c1cnn2c(C)c(Cc3c(C)cc(C)cc3C)c(C)nc12`?
AID inh: 39.8µM*; UDG counter: -10.0%

What do the screens show for `Cc1ccccc1-c1noc(CSc2nnc(-c3ccncc3)n2-c2ccc(F)cc2)n1`?
AID inh: inactive; UDG counter: inconclusive

How did COc1ccc(-n2c(SCc3nc(-c4ccc(C)cc4)no3)nnc2-c2ccccc2)cc1 do in these assays?
AID inh: inactive; UDG counter: -5.0%

How did COc1ccc(-c2nn(C)c3sc(C(=O)N4CCN(c5cccc(Cl)c5)CC4)cc23)cc1OC do in these assays?
AID inh: 79.4µM*; UDG counter: inconclusive

How did CCOc1ccc(NC(=O)CN(c2ccc(Cl)cc2C)S(=O)(=O)c2ccccc2)cc1 do in these assays?
AID inh: inconclusive; UDG counter: 89.1µM*

Results for Cc1cc(Cl)ccc1NC(=O)CN1C(=O)COc2ccc(S(=O)(=O)N3CCC(C)CC3)cc21 ?
AID inh: inactive; UDG counter: -4.1%[57.5 µM]

Results for CCc1cccc(NC(c2nnc(-c3ccccc3)o2)c2ccc(F)cc2Cl)c1 (stereo not given) ?
AID inh: inconclusive; UDG counter: 79.4µM*

How did Cc1nc(-c2ccc(F)cc2)sc1CCNC(=O)c1cccs1 do in these assays?
AID inh: inconclusive; UDG counter: 79.4µM*

Results for Cc1ccc(C)c(Nc2nn3c(=O)c4ccc(C(=O)NCc5cccs5)cc4nc3s2)c1 ?
AID inh: 39.8µM*; UDG counter: -19.7%

How did Cc1ccc(C)c(NC(=O)c2nc3ccccc3nc2N2CCCC2)c1 do in these assays?
AID inh: inactive; UDG counter: 5.3%

What do the screens show for `CCCOc1ccc(-c2nn(-c3ccccc3)cc2C2NC(=O)NC(C)=C2C(=O)OC)cc1` (stereo not given)?
AID inh: inconclusive; UDG counter: -22.2%

Results for COCCCNC(=O)c1oc2c(c1C)-c1nn(Cc3ccc(Cl)cc3)cc1CC2 ?
AID inh: inactive; UDG counter: -13.8%[57.5 µM]

How did Cc1ccc(NC(=O)/C(C#N)=C\c2ccc(Cl)cc2Cl)cc1C do in these assays?
AID inh: inactive; UDG counter: -9.4%

Results for N#C/C(=C\c1ccc(-c2ccc(Cl)c(C(=O)O)c2)o1)c1nc2ccccc2[nH]1 ?
AID inh: 28.2µM*; UDG counter: -2.4%

Results for Cc1ccc(C(=O)Nc2sc3c(c2C(=O)NCc2ccco2)CCC(C(C)(C)C)C3)cc1 (stereo not given) ?
AID inh: inactive; UDG counter: 1.8%

How did CC(=O)c1c(C)oc2c(Br)cc(NS(=O)(=O)c3ccc(Cl)c(C)c3)cc12 do in these assays?
AID inh: inactive; UDG counter: 6.3%

What do the screens show for `CCN1CCN(CCCNC(=O)c2cnn(-c3ccc(C)cc3)c2C2CCN(C(=O)OC(C)(C)C)CC2)CC1`?
AID inh: inactive; UDG counter: 9.6%

Results for C=Cc1ccc(CSc2nc(-c3ccc(Cl)cc3)nc3c2Cc2c(CO)cnc(C)c2O3)cc1 ?
AID inh: inactive; UDG counter: -9.1%

How did CC(C)c1ccc(-n2nnnc2SCc2nc3ccccc3[nH]2)cc1 do in these assays?
AID inh: inactive; UDG counter: -1.8%

What do the screens show for `COC(=O)c1nnn(-c2ccc(Cl)cc2)c1C(=O)OC`?
AID inh: inactive; UDG counter: 12.4%

What do the screens show for `CC(OC(=O)c1cccs1)C(=O)c1c[nH]c2ccccc12` (stereo not given)?
AID inh: inactive; UDG counter: 10.6%

Results for Cc1cccc(C)c1NC(=O)c1cc(S(=O)(=O)N2CCCc3ccccc32)ccc1F ?
AID inh: inactive; UDG counter: 89.1µM*

How did COc1cccc(CNC(=O)c2ccc3c(=O)n4nc(Nc5ccccc5)sc4nc3c2)c1 do in these assays?
AID inh: inactive; UDG counter: -2.5%

How did Cc1cccc(NC(=O)Cn2c(=O)n(Cc3nc(-c4ccccc4)no3)c(=O)c3ccccc32)c1 do in these assays?
AID inh: inactive; UDG counter: 10.4%

How did COc1ccc(CCN2CCC(CNC(=O)c3cnn(-c4ccccc4)c3C3CCN(C(=O)OC(C)(C)C)CC3)CC2)cc1 do in these assays?
AID inh: inconclusive; UDG counter: 42.7%

How did Cc1nc(-c2ccc(F)cc2)sc1CCNC(=O)c1ccccc1 do in these assays?
AID inh: inactive; UDG counter: 4.9%

How did CN(CCCNC(=O)c1cc2c(Cl)nc3ccccc3c2s1)Cc1ccccc1 do in these assays?
AID inh: 22.4µM*; UDG counter: -7.4%

How did CCOc1ccc(-c2noc(CSc3nnc(Cc4ccccc4)n3-c3ccc(F)cc3)n2)cc1 do in these assays?
AID inh: inconclusive; UDG counter: -22.9%

What do the screens show for `Cc1ccc(C)c(OCCn2c(C3CC(=O)N(Cc4ccc(F)cc4)C3)nc3ccccc32)c1` (stereo not given)?
AID inh: 28.2µM*; UDG counter: 79.4µM*

Results for Cc1ccc(C)c(N2CCN(CCCNC(=O)c3cnn(-c4ccc(F)cc4)c3C3CCN(C(=O)OC(C)(C)C)CC3)CC2)c1 ?
AID inh: 28.2µM*; UDG counter: -28.3%

How did O=C(O)CCCCCCCC(=O)O do in these assays?
AID inh: inactive; UDG counter: 7.1%

How did Cc1cc(Cl)nc2ccc([N+](=O)[O-])cc12 do in these assays?
AID inh: inactive; UDG counter: 0.3%

Results for Cc1ccc(S(=O)(=O)c2nc(S(C)(=O)=O)sc2NCc2ccccc2)cc1 ?
AID inh: inactive; UDG counter: -1.8%

What do the screens show for `CCOc1ccc(-c2nc(CSCC(=O)N3CCN(c4cccc(C(F)(F)F)c4)CC3)c(C)o2)cc1`?
AID inh: 31.6µM*; UDG counter: 28.6%

How did Cc1nc(-c2cccc(S(=O)(=O)N3CCC(C(=O)NCc4ccccc4Cl)CC3)c2)no1 do in these assays?
AID inh: inactive; UDG counter: inconclusive

Results for CSc1ccccc1C(=O)Nc1c(F)cccc1F ?
AID inh: inactive; UDG counter: 1.4%

Results for COc1ccc(S(=O)(=O)N2CCn3cccc3C2c2cccs2)cc1C (stereo not given) ?
AID inh: inactive; UDG counter: 11.1%

What do the screens show for `CCc1ccc(/C=C/C(=O)c2ccc(O)cc2)cc1`?
AID inh: inactive; UDG counter: 4.9%

What do the screens show for `CCN(CC)CCNC(=O)c1ccc2c(=O)n3nc(Nc4ccccc4)sc3nc2c1`?
AID inh: 70.8µM*; UDG counter: -8.6%

What do the screens show for `O=C(CSc1nnc(-c2ccccc2)o1)N1CCCc2ccccc21`?
AID inh: inconclusive; UDG counter: -5.8%

How did Cc1ccc(NC(=O)CSc2nc(-c3ccccc3)cc(=O)[nH]2)cc1Cl do in these assays?
AID inh: inactive; UDG counter: 1.1%

Results for COc1ccc(OC)c(NC(=O)N2CC3CCCN3c3ccccc32)c1 (stereo not given) ?
AID inh: 20µM*; UDG counter: inconclusive

Results for O=C(CSc1nccn1-c1cccc(Cl)c1)Nc1cccc(C(F)(F)F)c1 ?
AID inh: 31.6µM*; UDG counter: -19.6%

What do the screens show for `Cc1ccccc1-c1nc(CS(=O)(=O)CC(=O)N2CCN(c3ccccc3)CC2)c(C)o1`?
AID inh: inconclusive; UDG counter: -11.5%

Results for Cc1noc(C)c1C(=O)Nc1sc2c(c1C(N)=O)CCC(C)C2 (stereo not given) ?
AID inh: inactive; UDG counter: -6.5%

How did COC(=O)c1cc2oc3ccccc3c2n1CC(=O)Nc1ccc(OC)c(OC)c1 do in these assays?
AID inh: inactive; UDG counter: inconclusive
